ATXN2 expr inh = Primary qHTS for Inhibitors of ATXN expression; HEK-293 ATXN2-luciferase reporter, luminescence, 24 h; Potency, µM (titrated, usually from 57 µM), hits mostly inhibitors; 360,000 compounds, 0.72% hits; AID 1745845, 2022; note: nearly all actives have a fitted effect of over 55% in size
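qHTS (up to 57 uM final) was run with 24 h compound exposure of reporter cells at 37 °C. Each well was multiplexed: SteadyGlo luminescence measured ATXN2-luciferase expression after a fluorogenic Gly-Phe-AFC viability readout (25 uM final).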
HT1080 IDH1KD tx = qHTS for induction of synthetic lethality in tumor cells producing 2HG: qHTS for the HT-1080-IDH1KD cell line; HT-1080 IDH1 knockdown viability, ATP luminescence, 48 h; AID 686971, 2013; 360,000 compounds, 2% hits; Potency, µM (highest dose often 46.1 µM), most hits filed as cytotoxic
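After a 2 h attachment period, IDH1KD HT-1080 cells took pin-transferred compound for 48 h at 37 °C; ATP-based luminescence after 10 min room-temperature reagent incubation reported viability.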
HT1080NT lethal = qHTS for induction of synthetic lethality in tumor cells producing 2HG: qHTS for the HT-1080-NT fibrosarcoma cell line; HT-1080-NT fibrosarcoma viability, CellTiter-Glo ATP luminescence, 48 h; Potency, µM (titrated, usually from 46.1 µM), most hits filed as cytotoxic; 360,000 compounds, 1.6% hits; AID 686970, 2013;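 note: NT is the 2HG producing partner of a matched IDH1 knockdown line; nearly all actives have a fitted effect of over 55% in size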
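Read-out is CellTiter-Glo luminescence after 10 minutes at room temperature, following 48 hours' compound treatment of HT-1080-NT cells (750 cells/well, RPMI, 5% FBS, 37 degrees C).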
KB-3-1 cytotox = qHTS assay for MDR1-selective chemotherapeutics: Primary screen using the parental adenocarcinoma cell KB-3-1; KB-3-1 viability, CellTiter-Glo ATP luminescence, 72 h; Potency, µM (top dose mostly 46.1 µM), actives largely listed as cytotoxic; 400,000 compounds, 1.4% hits; note: nearly all actives have a fitted effect of over 60% in size
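Viability of parental KB-3-1 cells, measured by CellTiter-Glo luminescence, followed a 72 h incubation at 37 °C with pinned compounds in phenol-red-free DMEM containing 10% FBS.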
KB-V1 cytotox = qHTS assay for MDR1-selective chemotherapeutics: Primary screen using the drug-selected MDR subline cells KB-V1 | KB-V1 MDR cells viability, CellTiter-Glo, 72 h | Potency, µM (series often up to 46.1 µM), usual class: cytotoxic | 400,000 compounds, 3.4% hits; note: nearly all actives have a fitted effect of over 60% in size
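qHTS viability screen in drug-selected KB-V1 MDR cells: 72 h compound treatment at 37 degrees C, ATP luminescence end point.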
S2 tox = Viability Counterscreen for Primary qHTS for Inhibitors of ATXN expression; S2 cells (HEK-293 line with an ATXN2-luciferase reporter) viability, CellTiter-Fluor protease fluorescence, 24 h; Potency, µM (doses to about 56.7 µM), hits mostly cytotoxic; 400,000 compounds, 0.49% hits; AID 651635, 2014; note: nearly all actives have a fitted effect of over 40% in size
A number is an active result; . = inactive; ? = inconclusive; / = no result shown; [ ] = another dose, or the depositor's remark. Most compounds without a hit are left out; they make up all but 6.2% or so of the library. Calls come from the whole dose curve; as a rule, active = well fitted curve in the direction sought with a large enough effect; inconclusive = small, poorly fitted or top-dose-only effect, or another doubt; inactive = no such curve, though single readings can be large; an effect the other way counts as inactive or inconclusive.

SMILES	ATXN2 expr inh	HT1080 IDH1KD tx	HT1080NT lethal	KB-3-1 cytotox	KB-V1 cytotox	S2 tox
COc1ccc(OC(C)C(=O)N(C)Cc2nc(-c3ccc(OC)cc3)no2)cc1 (stereo not given)	.	.	?	?	18.4µM	.
COc1ccc(C(C[N+](=O)[O-])C2(c3ccc(OC)c(OC)c3)C(=O)c3ccccc3C2=O)cc1 (stereo not given)	.	21µM	?	?	?	.
Cc1csc(Sc2nc3c(c(=O)[nH]c(=O)n3C)n2Cc2ccccc2Cl)n1	.	.	.	.	?	.
CCn1c2c(c(=O)n3ncc(C(=O)N4CCN(c5ccc(C(C)=O)cc5)CC4)c13)CN(Cc1ccc(OC)cc1)CC2	?	/	/	21µM	.	.
COc1ccc(NC(=O)c2ccc(C#N)cc2)cc1NS(=O)(=O)c1ccc(F)cc1	.	.	.	.	.	.
CCc1nc2ccc(C(=O)Nc3cc(-c4ccccc4)ccc3OC)cn2c1N(CC)Cc1cccc(Br)c1	.	?	?	?	?	?
COc1ccc(NC(=O)c2ccco2)cc1NC(=O)c1cccs1	.	.	.	.	8.2µM	.
O=C(CCC1CCCCC1)Nc1ccccc1-c1ccccc1	.	.	.	.	?	.
Cc1ccc(CNC(=O)c2ccc3c(c2)c(C)c(C)n3Cc2ccc(Cl)cc2)o1	/	/	/	.	.	/
Cc1ccc(-c2nc(N3CCOCC3)sc2C(=O)N2CCCCC2)cc1	.	.	.	.	18.4µM	.
O=C(CSc1nc(-c2ccc(F)cc2)[nH]c1-c1ccccc1)Nc1ccccc1	.	/	/	.	.	.
CCc1cc(-c2n[nH]c(=S)n2CC)cs1	.	.	.	?	?	?
COC(=O)C(C)Sc1ncnc2c1c(-c1ccccc1)cn2-c1ccc(F)cc1 (stereo not given)	.	/	/	.	.	.
Cc1sc2ncnc(N3CCN(Cc4ccccc4)CC3)c2c1-c1ccc(F)cc1	.	.	.	?	14.6µM	.
CCc1nnc2c(N3CCN(c4cccc(C)c4)C(C)C3)nc3ccccc3n12 (stereo not given)	/	/	/	.	.	/
O=C(O)c1ccc(CN(c2ccccn2)S(=O)(=O)c2ccccc2)cc1	.	.	.	.	.	.
Cc1oc(-c2ccc(Cl)cc2)nc1CN1CCCC(C(=O)NCc2ccccn2)C1 (stereo not given)	.	.	.	.	.	.
CCOC(=O)C1CCN(c2ncnc3c2nc2n3CCCCC2)CC1	.	/	/	.	.	.
CCCOC(=O)Nc1nc2ccccc2o1	.	.	.	.	.	.
CC1=CC(=O)N(c2cccc3c(N4C(=O)C=C(C)C4=O)cccc23)C1=O	.	25.9µM	.	?	.	.
CC1=CC(=O)C(C(C)C)=C/C1=N/OC(=O)c1cccc([N+](=O)[O-])c1	.	.[9.24 µM]	10µM	.	.	.
Cc1ccccc1NC(=S)NC(C)CCc1ccccc1 (stereo not given)	.	.	.	.	.	.
CCCc1nn2c(=O)cc(COC(=O)CNC(=O)COc3ccc(C)cc3)nc2s1	.	/	/	.	.	.
CCOc1ccc(OCc2cccc(C(=O)N3CCCC3)c2)cc1	7.9µM	.	.	.	?	.
Cc1oc(-c2ccc(Cl)cc2)nc1CN1CCC(C(=O)NCCCN2CCCC(C)C2)CC1 (stereo not given)	?	16.4µM	13µM	?	.	?
SMILES	ATXN2 expr inh	HT1080 IDH1KD tx	HT1080NT lethal	KB-3-1 cytotox	KB-V1 cytotox	S2 tox
CCN(CC)CCC(=O)N1c2ccccc2Sc2ccc(Cl)cc21	.	21µM	?	.	?	.
Cc1cccc(NC(=O)CSc2ncc3c(n2)-c2ccccc2N(Cc2ccc(F)cc2)S3(=O)=O)c1C	.	/	/	.	.	.
COc1ccc(-n2cc(CNCCc3ncc(C)[nH]3)c(-c3ccccc3Cl)n2)cc1	.	.	.	.	.	?
Cc1ccc(OCCNC(=O)c2cccc(S(=O)(=O)NCc3ccccc3)c2)cc1	.	7.31µM	?	4.61µM	8.2µM	.
O=C(COc1ccccc1C(=O)Nc1ccccc1)Nc1ccc(Br)cc1	/	/	/	.	.	/
CN(C)CCNc1nc2sc3c(c2c(=O)n1CCc1ccccc1)CCCCC3	/	?	.	.	20.6µM	/
COc1ccc(CNC(=O)N2CCN(c3cccc(Cl)c3)CC2)cc1OC	.	.	.	.	?	.
COc1ccc(-c2cc(C(=O)N3CC4(C)CC3CC(C)(C)C4)no2)cc1OC (stereo not given)	.	.	.	.	21µM	.
COc1cccc(-c2nn(C)c3sc(C(=O)Nc4ccc5c(c4)OCCO5)cc23)c1	.	.	.	.	18.4µM	.
Cc1ccc(C(=O)Nc2nc3ccccc3c(=O)s2)cc1	.	7.9µM	?	.	.	.
O=C(CSc1ccccn1)Nc1nc2ccccc2s1	.	.	.	.	.	.
CCOc1cc(/C=C/c2nc3cc(C)c(C)cc3s2)ccc1OCC(=O)N1CCOCC1	.	.	.	.	10µM	.
COCc1c(C#N)c(NCCc2ccccc2)nc(C)c1[N+](=O)[O-]	.	.	.	?	.	.
CCCCOC(=O)CSc1nnc(-c2cc(OC)c(OC)c(OC)c2)o1	.	.	.	.	.	.
CC1(C)CC(C(=O)Nc2ccccc2)C(=O)O1 (stereo not given)	.	.	.	.	.	.
N#C/C(=C(/O)c1cc2ccccc2o1)c1nc2ccccc2s1	.	.	.	20.6µM	?	.
Fc1ccccc1-c1nc(N2CCN(c3cccc(Cl)c3)CC2)c2ccccc2n1	.	/	/	?	.	.
O=C(CCCCCCC(=O)Nc1cccnc1)NO	.	/	/	/	/	/
Cc1ccc(C(=O)c2cc([N+](=O)[O-])ccc2N2CCCCC2)cc1C	.	1.5µM	1.6µM	2.9µM	5.8µM	?
Nc1ccc2c(c1)C(=O)c1ccccc1-2	.	.	.	.	.	.
O=C(Nc1ccc(-c2nc3cc(NC(=O)c4cccs4)ccc3o2)cc1)c1cccs1	10µM	.	.	?	?	16µM
COc1cc(C2NC(=O)c3ccccc3O2)cc(OC)c1OC (stereo not given)	.	.	.	.	.	.
C#CCOCCOCCOCCNc1nc(N2CCN(C(=O)CCCCCCCCCCNC(=O)Cn3cc(C[C@@H](C)O)nn3)CC2)nc(N2CCN(C(=O)CCCCCCCCCCNC(=O)[C@@H]([C@H](C)O)n3cc(C)nn3)CC2)n1	?	21µM	18µM	?	.	?
COc1ccc(OC)c(Nc2sc(C(=O)c3ccccc3)c(N)c2S(=O)(=O)c2ccccc2)c1	/	/	/	.	.	/
O=C(Cn1c(=O)nc(-c2ccccc2)c2ccccc21)Nc1ccc(Cl)cc1F	.	/	/	.	.	.
